Results taken from PubChem BioAssay (NCI).
This is part of a sample that, as a whole, favours compounds with a hit. Of some 83,000 tested, about 20% had one in any assay.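 Method: cells in 96-well plates; compound added at one concentration; 48 h incubation; percent growth measured; values under 10 scored active.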 A number with no mark means an inactive call. The source made the active and inactive calls.

How the values were obtained:
Assay in all cases: NCI-60 one-dose screen, 48 h (100 = growth as untreated, 0 = no growth, -100 = all killed)
Conditions in all cases: 10 µM
[1] = test system: T-47D breast
[2] = test system: BT-549 breast
[3] = test system: MDA-MB-435 melanoma
[4] = test system: SW-620 colon
[5] = test system: MCF7 breast
[6] = test system: HCT-116 colon
[7] = test system: HCC-2998 colon
[8] = test system: KM12 colon

SMILES	growth [1]	growth [2]	growth [3]	growth [4]	growth [5]	growth [6]	growth [7]	growth [8]
CC(=O)OCC(COC(C)=O)(COC(C)=O)COC(C)=O	-11.3% (active)	112%	111%	108%	93.8%	111%	101%	102%
O=[N+]([O-])c1ccc(S(=O)(=O)OCCCCOS(=O)(=O)c2ccc([N+](=O)[O-])cc2)cc1	100%	106%	95.1%	102%	95.9%	108%	100%	107%
CCOc1ccc2c(c1)CC[C@@H]1[C@@H]2CC[C@]2(C)[C@@H](O)[C@@H](O)C[C@@H]12	93.8%	119%	90.2%	95.9%	111%	104%	108%	106%
O=C(C=P(c1ccccc1)(c1ccccc1)c1ccccc1)c1ccc(Br)cc1	87.9%	107%	106%	80.7%	92.4%	67.8%	–	83.4%
CCCN(CCC)CCCNC(=O)c1cc2c(-c3ccc(OC)c(OC)c3)nn(C)c2s1	24.5%	13.7%	-24.5% (active)	10.8%	11.2%	13.7%	67.2%	6.62% (active)
COc1cc(/C=C/C(=O)c2cc(-c3ccccc3)ccc2O)cc(OC)c1OC	43.4%	88.8%	55.4%	81.9%	47%	61.3%	97%	78.6%
CCn1nc(-c2ccc(C(=O)OC)cc2)nc2c(=O)n(C)c(=O)nc1-2	84.1%	98.2%	64.1%	97.7%	80%	51.5%	116%	80.4%
NC1CCC(Nc2nc(NCc3ccc(-c4ccco4)nc3)c3ncn(C4CCCC4)c3n2)CC1 (configuration not stated)	-11.3% (active)	-25.7% (active)	11.4%	7.93% (active)	1.09% (active)	3.79% (active)	-19% (active)	4.05% (active)
CC1(C)CC(=O)c2c(nc3ccc(Cl)cc3c2-c2ccccc2)C1	85.7%	85.8%	84.5%	159%	86.3%	91%	–	94%
CCOc1nc(-c2ccccc2)cc2c(O)c(C(=O)NC(C)C)[nH]c(=O)c12	97.3%	147%	105%	96.1%	98.9%	101%	–	106%
CCOc1nc(-c2ccccc2)cc2c(O)c(C(=O)NCCCO)[nH]c(=O)c12	97.4%	97.6%	94.9%	96.4%	90.3%	98.9%	–	99.1%
CC(C)=C1CCC(C)C/C1=N\N=C(N)N (configuration not stated)	97.4%	107%	101%	103%	92.4%	102%	109%	107%
COc1cc(N=C2C(=O)N(Cc3ccccc3)c3ccccc32)cc(OC)c1OC	83.9%	106%	98.5%	103%	93.8%	99.8%	–	96.1%
O=C(/C=C/c1nnc2n(Cc3ccccc3)c(=O)c3c4c(sc3n12)CCCC4)c1ccccc1	-39.2% (active)	82.4%	93.2%	9.38% (active)	64.3%	44.1%	87.8%	55.2%
COc1ccc(-c2nsc3c2NC(=O)CC3c2cccc(Cl)c2)cc1 (configuration not stated)	35.3%	36.5%	-12.2% (active)	25.7%	17%	23.8%	43.5%	34.6%
O=C(NNC(=O)c1ccncc1)Nc1ccc([N+](=O)[O-])cc1	90.8%	121%	94.1%	100%	109%	110%	106%	104%
Nc1ccn([C@@H]2O[C@H](COP(=O)(O)O[C@@H]3C[C@H](n4cc(F)c(=O)[nH]c4=O)O[C@@H]3COP(=O)(O)O[C@@H]3C[C@H](n4cc(F)c(=O)[nH]c4=O)O[C@@H]3COP(=O)(O)O[C@@H]3C[C@H](n4cc(F)c(=O)[nH]c4=O)O[C@@H]3COP(=O)(O)O[C@@H]3C[C@H](n4cc(F)c(=O)[nH]c4=O)O[C@@H]3COP(=O)(O)O[C@@H]3C[C@H](n4cc(F)c(=O)[nH]c4=O)O[C@@H]3COP(=O)(O)O[C@@H]3C[C@H](n4cc(F)c(=O)[nH]c4=O)O[C@@H]3COP(=O)(O)O[C@@H]3C[C@H](n4cc(F)c(=O)[nH]c4=O)O[C@@H]3COP(=O)(O)O[C@@H]3C[C@H](n4cc(F)c(=O)[nH]c4=O)O[C@@H]3COP(=O)(O)O[C@@H]3C[C@H](n4cc(F)c(=O)[nH]c4=O)O[C@@H]3COP(=O)(O)O[C@@H]3C[C@H](n4cc(F)c(=O)[nH]c4=O)O[C@@H]3COP(=O)(O)OCCOCCOCCOCCOCCOCCO)[C@H](O)C2O)c(=O)n1 (some centres not stated)	80.5%	48.7%	61.4%	58.2%	19.4%	20.4%	50.4%	47%
CCOC(=O)C(CCC1=NC(C)(C)CC(C)O1)C(=O)OCC (configuration not stated)	102%	88.9%	104%	56.7%	72.8%	46%	98.8%	94.4%
Cc1ccc(S(=O)(=O)Nc2cccc3[nH]c(C(F)(F)F)nc23)cc1	47.2%	52%	-31.5% (active)	18.6%	13.2%	23.8%	28.1%	21%
Clc1cc(Cl)c(Cl)c(-c2nc(-c3cccnc3)cs2)c1	-7.29% (active)	98.3%	4.27% (active)	46.2%	63.6%	40.2%	–	103%
C(=C\c1nc2ccccc2s1)/c1ccc(N2CCOCC2)s1	1.72% (active)	89.5%	64.9%	101%	80.2%	55.4%	–	48.6%
CC(C)CCN(CCCNc1c2c(nc3cc(Cl)ccc13)CCCC2)CCC(C)C	61.7%	87%	86.2%	55.1%	40%	31.8%	90.1%	73.1%
COc1cc(CSc2nc3ccc(C)cc3c(=O)n2Cc2ccccc2)cc(OC)c1OC	34.1%	34.8%	-5.84% (active)	25.8%	18%	25.2%	43%	25.3%
NCCNc1ccc2cc(-c3nc4ccccc4[nH]3)c(=O)oc2c1	82.2%	84.9%	101%	103%	80.9%	93.9%	97.9%	99.8%
COc1ccc2c(c1)/C(=C/c1cc(OC)c(OC)c(OC)c1)C(=O)N2C	-11.1% (active)	57.1%	-50.3% (active)	1.64% (active)	4.54% (active)	19.3%	–	-20.8% (active)
COc1ccc(-c2[nH]ncc2-c2cc(OC)c(OC)c(OC)c2)cc1	58.1%	-6.65% (active)	-48% (active)	23.6%	6.61% (active)	2.61% (active)	-3.98% (active)	-8.7% (active)
COc1cc2nc(Sc3sc(N)nc3C)n(-c3ccc(Oc4ccccc4)cc3)c(=O)c2cc1OC	77.3%	71.3%	93.3%	81.2%	74.4%	47.4%	80.4%	93.5%

SMILES	growth [1]	growth [2]	growth [3]	growth [4]	growth [5]	growth [6]	growth [7]	growth [8]
C/C(=N\NC(=O)c1sc(=S)n(C)c1N)c1cc2ccccc2o1	78.2%	87.2%	41%	81.3%	34.8%	59.1%	–	21.5%
CCN1CCOC1C(C)C (configuration not stated)	101%	108%	105%	–	101%	102%	101%	109%
CCOc1nc(-c2ccccc2)cc2c(O)c(C(=O)N/N=C/c3ccc(OC)cc3)[nH]c(=O)c12	80.9%	123%	113%	110%	101%	109%	–	107%
O=S(=O)(O)C1(O)CCCCC1	85.7%	–	89.2%	81.5%	78%	50.9%	110%	–
Cc1cccc2c(Nc3ccc(NS(C)(=O)=O)cc3)c3ccc([N+](=O)[O-])cc3nc12	0.696% (active)	–	33.2%	-43.5% (active)	0.147% (active)	5.63% (active)	-30.6% (active)	-46.6% (active)
O=NN(CCCl)C(=O)Nc1ccc(NC(=O)N(CCCl)N=O)cc1	102%	–	90.3%	66.1%	86.4%	100%	105%	–
O=C(N/N=C/c1ccccc1O)c1ccccc1	25.5%	60.4%	56.7%	42.2%	3.31% (active)	14.9%	–	35.4%
CCCCN(CCCC)c1ccc(C(=NC(C)CCCN(CC)CC)c2ccc(N(C)C)cc2)cc1 (configuration not stated)	-55.8% (active)	–	-87.5% (active)	-66.7% (active)	-80.9% (active)	-81.5% (active)	-59% (active)	-14.3% (active)
CC1=CC2OC34COC3CC(OC(=O)C(F)(F)F)C4(C)C2(C)CC1 (configuration not stated)	94.2%	–	101%	103%	93.7%	96.6%	98.3%	105%
Nc1nsc(C(=O)c2ccc(O)cc2)n1	94.2%	–	104%	108%	99.3%	94.8%	98.7%	100%
COc1ccc2nc(/C=C/c3ccc(N(C)C)cc3)sc2c1	300%	104%	90.3%	93.6%	96.6%	105%	–	104%
Cc1ccc(Cl)cc1Nc1nc(C(F)(F)F)ccc1C(=O)N/N=C/c1c(Cl)cccc1Cl	-10.9% (active)	31%	13.1%	3.99% (active)	2.24% (active)	12.7%	–	-15.9% (active)
COc1ccc(NC(=O)CCn2cnc3c(cc(-c4ccccc4)n3-c3ccccc3)c2=O)cc1	90.8%	92.2%	96%	–	83.3%	91.4%	96.3%	110%
CC(=O)Nc1nc(C)c(C(=O)N/N=C/c2cccn2C)s1	121%	–	104%	102%	87.5%	111%	70.8%	105%
C/C(=N/NC(=O)c1sc(=S)n(C)c1N)c1cc2cc(Cl)ccc2o1	80.4%	113%	95.7%	44.3%	82.7%	103%	–	88.2%
COC(=O)C1(C(=O)OC)C2C(=O)C3C(C21)C3(C(=O)OC(C)(C)C)C(=O)OC(C)(C)C (configuration not stated)	102%	–	99.9%	106%	103%	101%	112%	112%
C#CCNCCN1C(=O)c2ccc3c4c(ccc(c24)C1=O)C(=O)N(CCNCC#C)C3=O	54.8%	–	-35.8% (active)	26.9%	14.9%	-10.7% (active)	13.2%	30.9%
CCOC(=O)c1c(O)c2cc(-c3ccccc3)nc(OCC)c2c(=O)n1C	94.7%	133%	90.1%	104%	93.8%	87.7%	–	104%
Fc1ccc2[nH]c3c(NCCCN4CCOCC4)ncnc3c2c1	54.6%	–	88.3%	69.6%	84.7%	47.4%	75.4%	–
CC(C)c1ncc(CO)n1Cc1c(Cl)cccc1Cl	73.8%	–	102%	100%	99.5%	102%	109%	–
COC(=O)c1cnc2c(c1)Oc1ccc(Cl)cc1-c1cc(C)nn1-2	59.9%	–	91.3%	66%	83.4%	42.6%	92.1%	–
CNC(=O)c1cc(Oc2ccc(NC(=O)Nc3ccc(Cl)c(C(C)(C)C)c3)c(F)c2)ccn1	20.5%	–	29.9%	69.2%	16%	19.7%	44.2%	20.9%
O=c1oc2c3ccc4cnccc4c3[nH]c2c2ccccc12	-8.53% (active)	32.7%	-69.8% (active)	3.35% (active)	-12.3% (active)	-14.5% (active)	–	28.2%
CN(C)c1ccc2c(c1)OC(N)=C(C#N)C2c1ccc2c(c1)CCO2 (configuration not stated)	66.8%	–	0.989% (active)	31.9%	16.9%	5.3% (active)	36.8%	24.2%
CCCc1c(C)nc2scc(-c3ccc(Cl)cc3)n2c1=O	86.5%	–	108%	109%	95.2%	99.1%	106%	98.2%
Cc1cc(=O)oc2cc(OCc3cn(CC(O)CO)nn3)ccc12 (configuration not stated)	86.8%	97.5%	116%	74%	109%	98.8%	–	111%
Cc1ccc(-c2cc(C(=O)Nc3ccc(S(=O)(=O)N4CCCCC4)cc3)[nH]n2)c(O)c1	33.8%	67.4%	61.3%	–	46.8%	43.5%	68.8%	45.1%
